HT1080NT lethal: kills 2HG-producing HT-1080-NT fibrosarcoma cells; HT-1080-NT fibrosarcoma viability, CellTiter-Glo ATP luminescence, 48 h; 360,000 tested, 1.6% active; Potency, µM (titrated, usually from 46.1 µM), for inactives: top-dose activity, negative = less viability, usual class: cytotoxic;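 further: NT is the 2HG producing partner of a matched IDH1 knockdown line; 0% = DMSO-treated cells and -100% = media-only wells without cells; nearly all actives have a fitted effect of over 55% in size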
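750 cells/well, RPMI + 5% FBS; 2 h settle, compound pin-transfer, 48 h at 37 degrees C. CellTiter-Glo 10 min RT, luminescence. Normalized to DMSO and media-only wells.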
ATXN2 expr inh: ATXN2 expression inhibition | HEK-293 ATXN2-luciferase reporter, luminescence, 24 h | Potency, µM (highest dose often 57 µM), for inactives: top-dose activity change, negative = inhibition, actives largely listed as inhibitors | 360,000 tested, 0.72% active | AID 1745845; further: on the % scale 0 is the no-effect control and ±100 the full control effect; nearly all actives have a fitted effect of over 55% in size
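ATXN2-luciferase reporter cells (luciferase flanked by upstream and downstream ATXN2 gene portions) were treated 24 h at 37 °C with compounds at up to 57 uM. SteadyGlo luminescence gave expression; GF-AFC fluorescence gave viability.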
HT1080 IDH1KD tx: HT-1080 IDH1 knockdown cell toxicity (counter line) | HT-1080 IDH1 knockdown viability, ATP luminescence, 48 h | Potency, µM (doses to about 46.1 µM), inactives show top-dose activity, negative = toxicity, hits mostly cytotoxic | 360,000 tested, 2% active;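 further: 0% = DMSO wells and -100% = cell-free medium wells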
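After a 2 h attachment period, IDH1KD HT-1080 cells took pin-transferred compound for 48 h at 37 °C; ATP-based luminescence after 10 min room-temperature reagent incubation reported viability.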
S2 tox: viability counter-screen for ATXN expression inhibitors; S2 cells (HEK-293 line with an ATXN2-luciferase reporter) viability, CellTiter-Fluor protease fluorescence, 24 h; Potency, µM (titrated, usually from 56.7 µM), actives largely listed as cytotoxic; 400,000 tested, 0.49% active; further: nearly all actives have a fitted effect of over 40% in size
KB-3-1 tox: kills parental KB-3-1 adenocarcinoma cells. KB-3-1 viability, CellTiter-Glo ATP luminescence, 72 h. AID 1347075. 400,000 tested, 1.4% active. Potency, µM (highest dose often 46.1 µM), usual class: cytotoxic; further: on the % scale 0 is the no-effect control and ±100 the full control effect; nearly all actives have a fitted effect of over 60% in size
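KB-3-1 parental drug-naive adenocarcinoma cells in DMEM/10% FBS, incubated 72 h at 37 C with pin-transferred compounds across a concentration series. Viability by CellTiter-Glo luminescence; concentration-response curves fitted after normalization.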
KB-V1 cytotox: KB-V1 MDR subline cytotoxicity | Potency, µM (top dose mostly 46.1 µM), usual class: cytotoxic | KB-V1 MDR cells viability, CellTiter-Glo, 72 h | 400,000 tested, 3.4% active; further: on the % scale 0 is the no-effect control and ±100 the full control effect; nearly all actives have a fitted effect of over 60% in size
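Compound-treated KB-V1 multidrug-resistant cells, 72 h, 37 degrees C; viability by CellTiter-Glo. Fitted qHTS curves give the values.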
* = called active by the depositor; i = inactive; ? = inconclusive; . = no result given. Hits are enriched below; roughly 6.2% of the tested compounds scored in any of these assays. The call rests on the fitted dose curve; in most records, active means well fitted curve in the direction sought with a large enough effect; inconclusive means small, poorly fitted or top-dose-only effect, or another doubt; inactive means no such curve, though single readings can be large; an effect the other way counts as inactive or inconclusive. Potency means the concentration at half of the fitted maximal effect.

SMILES	HT1080NT lethal	ATXN2 expr inh	HT1080 IDH1KD tx	S2 tox	KB-3-1 tox	KB-V1 cytotox
Cc1ccc(OCc2ccc(C(=O)N3CCOCC3)cc2)cc1C	?	5%	-3%	i	i	18µM*
CCOc1cc(C(=O)N/N=C/C(Br)=C/c2ccccc2)cc(OCC)c1OCC	3.7µM*	-23%	2.1µM*	?	?	?
CCN1CCN(S(=O)(=O)c2c(C)cc(C)cc2C)CC1	8%	-35%	3%	i	i	i
COc1ccc(OCC(=O)N/N=C/c2ccc(O[C@@H]3O[C@H](CO)[C@@H](O)[C@H](O)[C@H]3O)cc2)cc1	?	0%	1.6µM*	i	3.7µM*	i
COc1cccc(NC(=O)CC2SC(=Nc3ccccc3)NC2=O)c1 (centres undefined)	3%	2%	2%	?	i	16µM*
Cc1ccc2cc(C#N)c(SCc3nnc(-c4ccccc4[N+](=O)[O-])o3)nc2c1	19%	-18%	20%	i	9.2µM*	13µM*
Cc1cn([C@H]2C[C@H](O)[C@@H](CCC(=O)NCc3ccco3)O2)c(=O)[nH]c1=O	-3%	1%	-2%	i	i	i
COCCN(C(=O)c1snc(C(N)=O)c1N)C(C(=O)NC1CCCCC1)c1ccc(N(C)C)cc1 (centres undefined)	11%	-6%	2%	i	i	i
Cc1onc(-c2ccccc2Cl)c1C(=O)Nc1ccc(-c2cn3cccnc3n2)cc1	1%	-1%	-5%	i	i	?
CCOC(=O)c1c(NC(C)=O)sc2c(OCCN(CC)CC)c(Br)ccc12	-6%	?	-28%	?	i	i
CCN(CC)S(=O)(=O)c1cc(NC(=O)C(C)N2CCN(Cc3ccc4c(c3)OCO4)CC2)ccc1C (centres undefined)	-4%	-18%	-11%	i	13µM*	2.9µM*
COc1cc(OC)c(/C=C/c2nccc3ccccc23)c(OC)c1	.	.	.	.	?	i
CCOC(=O)c1cc(NC(=O)C2C3C=CC(O3)C2C(=O)O)cc(C(=O)OCC)c1 (centres undefined)	14%	6%	13%	i	i	i
COc1cccc(-c2cc(C(F)(F)F)nc(-n3cc(Cl)cn3)n2)c1	22%	?	23%	i	i	i
O=C(Nc1ccc(Cl)cn1)c1cccc(F)c1	?	36%	8.2µM*	?	6.5µM*	3.7µM*
O=C(CSC(=S)N1CCCC1)c1cc(Br)cc(Br)c1O	16µM*	?	-15%	i	i	i
Oc1ccc(C[C@H]2CNC(=S)N2CC2CCCN2C[C@H](Cc2ccccc2)N2C[C@H](Cc3ccc(O)cc3)N(CCc3ccccc3)C2=S)cc1 (some centres undefined)	-20%	?	?	?	?	?
COc1ccc(-c2nc3ccccc3s2)cc1NC(=O)c1cc2ccccc2o1	.	7%	.	i	i	i
O=C(NCC1Cc2cccc(-c3cnccn3)c2O1)c1ccc(F)c(Cl)c1 (centres undefined)	.	.	.	i	.	.
CCn1cc(C(=O)N2CCCC2)c(=O)c2cc(S(=O)(=O)N3CC(C)CC(C)C3)ccc21 (centres undefined)	0%	3%	-7%	i	i	i
CCOC(=O)c1ccccc1NC(=O)c1c2c(nc3ccccc13)C(=O)N(C1CCCCC1)C2	.	.	.	.	i	i
CC(=O)CSc1ccc(-c2nc3ccccc3[nH]2)cn1	?	-29%	9.2µM*	i	?	9.2µM*
Cc1ccccc1OCCCSc1nc2ccccc2[nH]1	-19%	-3%	-24%	?	?	12µM*
C=CCOc1ccc(/C=N/O)cc1Cl	5%	2%	11%	?	12µM*	i
CN(C)C(=O)COC(=O)c1cccnc1Nc1ccccc1F	9%	20%	11%	i	i	16µM*
SMILES	HT1080NT lethal	ATXN2 expr inh	HT1080 IDH1KD tx	S2 tox	KB-3-1 tox	KB-V1 cytotox
Cc1cc(C)n(C(C)CC(=O)NCc2ccccc2C)n1 (centres undefined)	.	-4%	.	i	i	i
Cc1ccc(S(=O)(=O)N(C)C)cc1NC(=O)CN1C(=O)NC2(CCc3ccccc32)C1=O (centres undefined)	17%	.	7%	i	?	i
O=S(=O)(CC(CN1CCOCC1)N1CCOCC1)c1ccccc1 (centres undefined)	18%	.	10%	i	i	i
CC(C)C[C@H](NC(=O)c1[nH]cnc1C(=O)Nc1ccc(CNC(=O)OC(C)(C)C)cc1)C(=O)OCc1ccccc1	?	28µM*	-24%	?	i	?
COc1ccc(CC(=O)NCc2ccc(-n3cccc3)cc2)cc1OC	4.6µM*	-24%	1.8µM*	?	4.1µM*	8.2µM*
O=C(OCn1ncc(Cl)c(Cl)c1=O)c1ccccc1Cl	7.3µM*	?	5.8µM*	.	3.7µM*	?
Cc1ccc2scc(N3CCN(c4ccccc4)CC3)c(=O)c2c1	.	2%	.	?	i	i
Cc1ccc(S(=O)(=O)N2CCCOC2CNC(=O)C(=O)NCCC2=CCCCC2)cc1 (centres undefined)	-5%	-13%	-19%	i	?	2.9µM*
COc1cccc(CNS(=O)(=O)c2cc3c4c(c2)CCN4C(=O)CC3)c1	-6%	-11%	-1%	i	i	i
Cc1cccc(-c2cnc(C(O)Cc3ccccc3)[nH]2)c1 (centres undefined)	?	13%	?	i	?	?
O=C(O)Cn1cc(/C=C/[N+](=O)[O-])c2ccccc21	-1%	-27%	1%	?	i	?
N#CC(=C(N)Sc1ccc(N)cc1)c1ccccc1C(F)(F)F	.	7%	.	.	.	.
OCC(O)COc1ccc(Cl)cc1 (centres undefined)	.	.	.	i	.	.
COc1ccccc1-c1cc(C(=O)Nc2cc(C)nn2-c2ccccc2)no1	?	-15%	3.2µM*	?	5.2µM*	6.5µM*
O=C(NCC(c1ccc2c(c1)OCO2)N1CCOCC1)c1cccc(Cl)c1 (centres undefined)	.	-10%	.	i	i	?
O=C(NCC(c1ccco1)N1CCCC1)c1cc2cc(Cl)ccc2o1 (centres undefined)	-10%	10%	-10%	i	i	9.2µM*

Screening results (PubChem BioAssay)
